# Source: PubChem BioAssay
# “And” between values parts separate entries of the source, which are not always exact repeats. Equal entries are not always repeated. Records with an inconclusive call do not appear. The source made the active and inactive calls. Unless noted, the limit is not given here; nearly all actives have AC50 up to about 26 µM.
# Assays:
# [1] = viability loss in pontine glioma line – cell-based, SU-DIPG-XXV, MIPE5.0, CellTiter-Glo, qHTS, dose response (AID 1347065); conditions: CellTiter-Glo ATP luminescence;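 also: cells exposed to compound for 48 hours before ATP readout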
# [2] = SU-DIPG-VI glioma cell viability, MIPE4.0 library, CellTiter-Glo luminescence, qHTS (AID 1347066; cut-off not given, nearly all actives have AC50 up to about 30 µM;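 also: cells exposed to compound for 48 hours before readout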); conditions: CellTiter-Glo ATP luminescence
# [3] = JHH-DIPG-1 glioma cell viability, MIPE5.0 library, CellTiter-Glo luminescence, qHTS (AID 1347067); conditions: JHH-DIPG-1 glioma viability, CellTiter-Glo ATP luminescence;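 also: cells exposed to compound for 48 hours before readout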
# [4] = SU-DIPG-XXV glioma cell viability, MIPE5.0 library, qHTS (AID 1347068; cut-off not given, nearly all actives have IC50 up to about 30 µM)
# [5] = sensitizers of A549 cells to miR-34 induction, primary screen, imaging, A549 dox-inducible miR-34, nuclei and caspase counts (AID 1347080;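 active = compounds whose cell count with miR-34 switched on is under 0.7 times the count with it off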); conditions: A549 miR-34 inducible, Hoechst nuclei count, 48 h
# [6] = phospholipid biosynthesis inhibitors in animal cells, primary screen, cell-based, LOPAC library, screen 4 (AID 1347384; call rule not given here); conditions: phospholipid biosynthesis inhibition screen, at 10 µM
# [7] = biological target: NAD(+) hydrolase SARM1 (Homo sapiens) (UniProt Q6SZW1); test: SARM1 TIR NADase inhibitors, cell lysate, NAD-Glo luminescence (AID 1508614;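 active = compound whose remaining NAD level is above about 45 nM, limit read from the data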;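 also: higher remaining NAD means stronger inhibition of SARM1 NADase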); conditions: SAM-TIR HEK293T lysate NADase, at 1 µM, stronger effect = higher value
# [8] = biological target: Mitogen-activated protein kinase 7 (Homo sapiens) (UniProt Q13164); test: ERK5 transactivation activators in reporter cells, primary screen, cell-based, HTS (AID 1508626;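 active = luciferase signal above three times the same-plate solvent-only control wells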;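 also: luciferase driven by Gal4-ERK5 fusion binding five Gal4 sites before minimal TATA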); conditions: HeLa Gal4-ERK5 transactivation, 18 h, at 5 µM, stronger effect = higher value
# [9] = viability rescue of complex I mutant cybrids, primary screen, cell-based, galactose medium, ATP luminescence (AID 1645843;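 active = z-score of at least 1.8 in each of two replicates, scored against plate mean and spread of sample wells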;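 also: positive z means more ATP and so rescue of galactose-driven cybrid death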); conditions: complex I mutant cybrid cells, 72 h, stronger effect = higher value
# [10] = survival rescue of mitochondrial mutant cells in low glucose, primary screen, MELAS cybrids, Rieske KO mouse fibroblasts, CellTiter-Glo (AID 1508586;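 active = mean z-score across replicates of 1.96 or higher in either the MELAS or the Rieske mutant cell line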;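 also: z relative to plate mean and SD of compound and empty wells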)
# [11] = stronger effect = lower value, cell number ratio, induced over uninduced
# [12] = measured here: relative caspase fold change +Dox/-Dox
# [13] = measured here: total cells with miR-34 induction, stronger effect = lower value
# [14] = measured here: total cells without miR-34 induction
# [15] = MELAS cybrid survival, CellTiter-Glo 48 h, stronger effect = higher value
# [16] = Rieske KO mouse fibroblast survival, CellTiter-Glo 72 h
# NAD(+) hydrolase SARM1 (Homo sapiens), sequence (Q6SZW1 whole entry, looked up, the tested form may be a part): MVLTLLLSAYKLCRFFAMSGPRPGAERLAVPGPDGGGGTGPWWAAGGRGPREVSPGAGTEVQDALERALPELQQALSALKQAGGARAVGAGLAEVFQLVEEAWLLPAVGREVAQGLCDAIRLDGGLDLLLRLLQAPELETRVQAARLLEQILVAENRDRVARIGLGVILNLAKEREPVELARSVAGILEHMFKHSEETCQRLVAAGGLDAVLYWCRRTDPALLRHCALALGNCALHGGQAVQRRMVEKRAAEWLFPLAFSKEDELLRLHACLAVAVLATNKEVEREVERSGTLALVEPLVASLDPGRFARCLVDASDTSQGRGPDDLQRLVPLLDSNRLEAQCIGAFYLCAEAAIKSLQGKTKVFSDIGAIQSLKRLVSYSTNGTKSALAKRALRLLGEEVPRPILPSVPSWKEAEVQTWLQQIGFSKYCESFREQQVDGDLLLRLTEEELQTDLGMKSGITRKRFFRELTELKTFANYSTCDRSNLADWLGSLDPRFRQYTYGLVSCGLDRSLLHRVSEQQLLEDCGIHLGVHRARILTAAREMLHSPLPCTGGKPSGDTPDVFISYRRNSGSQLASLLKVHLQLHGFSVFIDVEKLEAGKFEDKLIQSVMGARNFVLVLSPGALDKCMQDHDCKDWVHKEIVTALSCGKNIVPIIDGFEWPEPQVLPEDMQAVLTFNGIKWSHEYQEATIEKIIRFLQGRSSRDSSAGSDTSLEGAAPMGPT
# Mitogen-activated protein kinase 7 (Homo sapiens), sequence (Q13164 whole entry, looked up, the tested form may be a part): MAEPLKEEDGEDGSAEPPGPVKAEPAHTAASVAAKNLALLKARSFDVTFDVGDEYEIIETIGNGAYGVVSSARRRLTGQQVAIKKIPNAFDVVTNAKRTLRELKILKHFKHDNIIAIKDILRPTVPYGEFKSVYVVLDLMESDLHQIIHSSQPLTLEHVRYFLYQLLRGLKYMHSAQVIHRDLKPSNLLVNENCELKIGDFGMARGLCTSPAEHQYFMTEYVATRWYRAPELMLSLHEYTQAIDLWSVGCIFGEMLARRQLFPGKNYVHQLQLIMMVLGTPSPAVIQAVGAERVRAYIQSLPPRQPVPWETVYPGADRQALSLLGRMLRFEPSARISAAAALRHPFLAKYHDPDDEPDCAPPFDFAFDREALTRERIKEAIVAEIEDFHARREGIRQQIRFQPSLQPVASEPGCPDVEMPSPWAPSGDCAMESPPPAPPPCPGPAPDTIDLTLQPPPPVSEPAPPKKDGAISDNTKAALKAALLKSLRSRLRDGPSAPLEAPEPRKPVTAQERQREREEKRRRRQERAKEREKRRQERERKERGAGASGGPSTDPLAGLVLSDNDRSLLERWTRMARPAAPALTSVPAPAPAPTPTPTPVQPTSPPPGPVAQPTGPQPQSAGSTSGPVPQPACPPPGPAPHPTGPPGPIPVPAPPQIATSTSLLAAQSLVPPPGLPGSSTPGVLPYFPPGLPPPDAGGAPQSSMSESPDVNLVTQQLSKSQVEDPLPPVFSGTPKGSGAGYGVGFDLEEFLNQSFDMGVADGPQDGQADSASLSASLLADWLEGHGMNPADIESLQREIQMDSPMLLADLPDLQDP
Compound,outcome [1],outcome [2],outcome [3],outcome [4],"fold change [5, 11]","fold change [5, 12]","cell count [5, 13]","cell count [5, 14]",outcome [6],remaining NAD [7],luciferase signal [8],z-score [9],"z-score [10, 15]","z-score [10, 16]",AC50 [3]
NCCS(=O)(=O)O,inactive,inactive,inactive,inactive,0.992 (inactive) and 0.904 (inactive),1.43 and 3.02,10100 and 12500,10200 and 13800,inactive,10 nM (inactive),80 AU (inactive),0.675 (inactive),,,
NC(=O)c1ncn([C@@H]2O[C@H](CO)[C@@H](O)[C@H]2O)c1O,inactive,inactive,inactive,inactive,1.09 (inactive),1.07,10800,9890,inactive,,,0.59 (inactive),,,
CCCc1cc(C(N)=S)ccn1,inactive,inactive,inactive,inactive,0.877 (inactive) and 0.879 (inactive),0.726 and 1.06,7890 and 9370,8990 and 10700,,10 nM (inactive),96 AU (inactive),0.335 (inactive),-0.334 (inactive) and 1.02 (inactive) and 0.566 (inactive),-0.0512 and 0.419 and 0.177,
CCC1(C)CC(=O)NC1=O (stereo unspecified),inactive,inactive,inactive,inactive,0.975 (inactive) and 0.962 (inactive) and 0.96 (inactive),1.24 and 1.03 and 2.35,10300 and 8160 and 12600,10600 and 8470 and 13100,inactive,10 nM (inactive),64 AU (inactive),0.235 (inactive),-0.00472 (inactive),-0.121,
Nc1ccc(S(N)(=O)=O)cc1,inactive,inactive,inactive,inactive,0.863 (inactive) and 1.01 (inactive) and 0.955 (inactive),1.61 and 1.13 and 2.65,8720 and 8600 and 12400,10100 and 8510 and 12900,,10 nM (inactive),164 AU (inactive),,-0.359 (inactive) and -1 (inactive),0.662 and -0.707,
C[C@]12CC[C@@H]3c4ccc(O)cc4CC[C@H]3[C@@H]1C[C@@H](O)[C@@H]2O,inactive,inactive,,inactive,0.957 (inactive) and 0.899 (inactive),0.729 and 1.36,9380 and 8690,9810 and 9670,,10 nM (inactive),64 AU (inactive),0.76 (inactive),0.707 (inactive) and -0.312 (inactive),0.79 and 0.38,23.5 µM (active)
Cc1cc2cc3c(C)cc(=O)oc3c(C)c2o1,inactive,inactive,inactive,inactive,0.952 (inactive) and 0.881 (inactive),1.2 and 2.5,9030 and 10900,9480 and 12400,,10 nM (inactive),104 AU (inactive),,-0.707 (inactive),-0.528,
NCC1CCC(C(=O)O)CC1 (stereo unspecified),inactive,inactive,inactive,inactive,0.928 (inactive) and 0.834 (inactive),1.25 and 2.45,8960 and 11200,9660 and 13500,,10 nM (inactive),44 AU (inactive),,-0.244 (inactive),-0.313,
O=C(O)CCNC(=O)c1ccc(N=Nc2ccc(O)c(C(=O)O)c2)cc1,inactive,inactive,inactive,inactive,0.971 (inactive) and 0.94 (inactive) and 0.899 (inactive),0.807 and 0.806 and 1.14,9210 and 7860 and 9290,9490 and 8360 and 10300,,10 nM (inactive),,1.23 (inactive),-1.26 (inactive),-1.16,
O=C(O)c1cn(-c2ccc(F)cc2)c2cc(N3CCNCC3)c(F)cc2c1=O,inactive,inactive,inactive,inactive,0.867 (inactive) and 0.86 (inactive),3.37 and 1.06,11600 and 8760,13400 and 10200,,14 nM (inactive),72 AU (inactive),0.12 (inactive),0.702 (inactive) and 0.944 (inactive),0.262 and 0.886,
O=C(O)CSCC(=O)NC1CCSC1=O (stereo unspecified),inactive,inactive,inactive,inactive,0.961 (inactive) and 0.85 (inactive),0.755 and 1.41,8260 and 8130,8600 and 9570,,10 nM (inactive),,,-0.199 (inactive),0.356,
Cn1c(=O)c2c(ncn2CC(O)CO)n(C)c1=O (stereo unspecified),inactive,inactive,inactive,inactive,0.891 (inactive) and 0.954 (inactive) and 0.903 (inactive),1.59 and 0.805 and 1.72,9080 and 7480 and 11300,10200 and 7830 and 12600,,10 nM (inactive),20 AU (inactive),,-0.421 (inactive) and 0.782 (inactive),0.428 and -0.0518,
CC(C)c1ccc2oc3nc(N)c(C(=O)O)cc3c(=O)c2c1,inactive,inactive,inactive,inactive,0.955 (inactive),1.68,9060,9490,,10 nM (inactive),,0.635 (inactive),0.841 (inactive),-1.05,
C[C@@H]1CN(c2c(F)c(N)c3c(=O)c(C(=O)O)cn(C4CC4)c3c2F)C[C@H](C)N1,inactive,inactive,inactive,inactive,0.881 (inactive),1.37,9500,10800,,10 nM (inactive),,0.565 (inactive),-0.149 (inactive) and 0.182 (inactive),-0.511 and -0.3,
CC(C)NCC(O)COc1ccc(CCOCC2CC2)cc1 (stereo unspecified),inactive,inactive,inactive,inactive,,,,,inactive,10 nM (inactive),,,,,
